PubChem BioAssay (NCI)
The panel holds about 83,000 compounds, 20% with a hit somewhere; the sample as a whole holds those more often.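 Each cell line was grown in a 96-well plate and treated with one concentration of compound for 48 hours. Values below 10 were considered active.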 Unmarked numbers belong to inactive results. Calls of active or inactive are those of the source.

Legend:
Assay in all cases: NCI-60 one-dose screen, 48 h (100 = growth as untreated, 0 = no growth, -100 = all killed)
Conditions in all cases: 10 µM
NCI-H23 lung = test system: NCI-H23 lung
NCI-H226 lung = test system: NCI-H226 lung
NCI-H322M lung = test system: NCI-H322M lung
HOP-62 NSCLC = test system: HOP-62 NSCLC
NCI-H460 lung = test system: NCI-H460 lung
HOP-92 NSCLC = test system: HOP-92 NSCLC
NCI-H522 lung = test system: NCI-H522 lung
A549/ATCC NSCLC = test system: A549/ATCC NSCLC
786-0 renal = test system: 786-0 renal
COLO 205 colon = test system: COLO 205 colon

| SMILES | growth (NCI-H23 lung) | growth (NCI-H226 lung) | growth (NCI-H322M lung) | growth (HOP-62 NSCLC) | growth (NCI-H460 lung) | growth (HOP-92 NSCLC) | growth (NCI-H522 lung) | growth (A549/ATCC NSCLC) | growth (786-0 renal) | growth (COLO 205 colon) |
| --- | --- | --- | --- | --- | --- | --- | --- | --- | --- | --- |
| O=C(COc1ccc(Cl)cc1Cl)Oc1coc(CSc2nc3ccccc3s2)cc1=O | 94.5% | 93.8% | 114% | 107% | 101% | 110% | 74.8% | 27.8% | 113% | 114% |
| CC(C)C[C@H](NC(=O)CCn1ccc2ccccc2c1=O)B(O)O | 63.4% | -16.2% (active) | 91% | 82.7% | 93.8% | 90.1% | 19.9% | 58% | 48.5% | 48.7% |
| C=CCn1ccc(=O)nc1SC | 107% | 112% | 111% | 97.1% | 104% | 97.3% | 100% | 111% | 101% | 106% |
| Cc1ccc(-n2c(-c3cc4c([nH]c5ccccc54)c(-c4cccc(O)c4)n3)n[nH]c2=S)cc1 | 22.9% | -27.1% (active) | -2.32% (active) | -24% (active) | 4.05% (active) | 34.3% | -39.9% (active) | 2.93% (active) | 10.8% | 17.8% |
| CC(=O)[C@H]1CC[C@H]2[C@@H]3CC[C@@H]4CC=C(C=O)C[C@]4(C)[C@H]3CC[C@]12C | 92.7% | 99.4% | 97.6% | 122% | 103% | 68.1% | 82.5% | 92.4% | 93.2% | 105% |
| CCc1c(C)[nH]c(=O)c(C(N)=O)c1C#N | 107% | 117% | 104% | 96.7% | 106% | 109% | 80.5% | 89.4% | 96.2% | 110% |
| Cc1cc(C)c(/C=C2\C(=O)Nc3ccc(NC(=O)CCCCCCC(=O)NO)cc32)[nH]1 | 52.4% | 65.6% | 31.3% | 34% | 77.4% | -30.4% (active) | -10.6% (active) | 82% | 72% | 3.61% (active) |
| COc1ccccc1S(=O)(=O)Nc1ccc2c(c1)CN(C)C(=O)N2 | 56.7% | 63% | 42.9% | 44.3% | 55.8% | 2.37% (active) | 26.1% | 50.5% | 72.7% | 38.4% |
| O=C(O)CN1C(=O)C=CC1=O | 106% | 108% | 90.9% | 107% | 107% | 111% | 103% | 108% | 103% | 94.8% |
| COc1ccc2oc(=O)cc(C3c4ccc([nH]4)C(c4cc(=O)oc5ccc(OC)cc45)c4ccc([nH]4)C(c4cc(=O)oc5ccc(OC)cc45)c4ccc([nH]4)C(c4cc(=O)oc5ccc(OC)cc45)c4ccc3[nH]4)c2c1 (stereo not given) | -12.4% (active) | 15.8% | 27.9% | 17.6% | 6.39% (active) | 41.8% | -71.9% (active) | 41.1% | -24% (active) | -76.7% (active) |
| Nc1cc(O)cc(O)c1 | 93.9% | 107% | 104% | 88.1% | 106% | 93.4% | 94% | 106% | 93.9% | 102% |
| O=[N+]([O-])c1ccc(S(=O)(=O)OCCCCOS(=O)(=O)c2ccc([N+](=O)[O-])cc2)cc1 | 102% | 90.1% | 112% | 98.5% | 108% | 110% | 96.8% | 103% | 99% | 117% |
| COc1cc(-c2nc(-c3nnc(-c4cccnc4)o3)c3ccccn23)cc(OC)c1OC | 101% | 86% | 101% | 102% | 109% | 100% | 94.7% | 93.9% | 89.1% | 119% |
| N=C(N)c1ccc(-c2ccc(-c3ccccc3)s2)s1 | 54.6% | -19.8% (active) | -86.2% (active) | -83.9% (active) | -70% (active) | -37.8% (active) | -69.4% (active) | -60.8% (active) | -36.7% (active) | -96.3% (active) |
| O=C(O)CNS(=O)(=O)c1ccc(OCCOc2ccc(S(=O)(=O)NCC(=O)O)cc2)cc1 | 95.9% | 100% | 97.4% | 92.8% | 109% | 104% | 88.9% | 104% | 104% | 99.8% |
| Fc1cc(-c2ncc(-c3cc(F)c(F)c(F)c3)c(NC3CCCCCC3)n2)cc(F)c1F | 102% | 95.9% | 102% | 122% | 102% | 88.8% | 120% | 85.6% | 98.3% | 115% |
| Nc1ccc2c(c1)Cc1cc(N)c(Cl)cc1-2 | 103% | 107% | 88.1% | 109% | 105% | 76.4% | 92.2% | 88.2% | 97.7% | 105% |
| O=C(NNc1nc(N2CCCC2)nc(N2CCCC2)n1)c1ccccc1 | 99.3% | 107% | 94.9% | 101% | 117% | 83.5% | 94.2% | 104% | 121% | 109% |
| Fc1ccc2[nH]c3c(NCCCN4CCOCC4)ncnc3c2c1 | 83.2% | 62.2% | 53.6% | 32.7% | 54% | 63.9% | 58.1% | 54.5% | 24.1% | 53.4% |
| COc1ccc2c(=O)cc(C(Cl)(Cl)Cl)oc2c1 | -18.4% (active) | -29.2% (active) | -17.6% (active) | -14.8% (active) | -7.69% (active) | -26.1% (active) | -51.7% (active) | -0.889% (active) | 8.97% (active) | -88.4% (active) |
| COc1ccccc1CNCCCN1C(=O)c2ccc3c4c(ccc(c24)C1=O)C(=O)N(CCCNCCNCCCN)C3=O | 6.85% (active) | 39.9% | 27.9% | 40.4% | 6.29% (active) | 66.3% | -0.0156% (active) | 6.04% (active) | 45.4% | -59.4% (active) |
| Cn1c(=O)c2[nH]c(C(O)c3ccc(Cl)cc3)nc2n(C)c1=O (stereo not given) | 98.8% | 103% | 111% | 94.7% | 100% | 76.1% | 96.7% | 96.3% | 98.6% | 102% |
| CN(C)CCCN1c2ccccc2Sc2ccc(C(F)(F)F)cc21 | 47% | 54.7% | 37.1% | 37.2% | 13.8% | -9.96% (active) | -15.2% (active) | 53.3% | 9.65% (active) | -77.8% (active) |
| COc1cc(OC)cc(-c2n/c(=C\c3c(O)[nH]c4ccc(OC)cc34)cc3c2=Nc2ccccc2-3)c1 | 65.8% | 92.4% | 102% | 99.1% | 12.8% | 68.6% | 108% | 52.1% | 75.9% | 86.5% |
| O=C(CSc1nnc(-c2ccc(Cl)cc2)o1)c1ccccc1 | 88.7% | 96.3% | 119% | 91.1% | 105% | 107% | 78.6% | 73.2% | 92.8% | 108% |
